# Columns and labels:
# Assay in all cases: DAPPL (digital affinity profiling via proximity ligation, sequencing); 10 mM Tris-HCl pH 7.5, 50 mM NaCl, 1 mM DTT, 4% glycerol, room temperature, 30 min; GST-TFs on glutathione beads, 16-mer random dsDNA library, 0.1% formaldehyde crosslink after washing; high values mean tight binding
# FLI1 = biological target: T1, FLI1 (Homo sapiens, UniProt Q01543 1-452); details: protein: recombinant; tags: N-terminal GST; dsDNA, one strand shown
# T1 sequence: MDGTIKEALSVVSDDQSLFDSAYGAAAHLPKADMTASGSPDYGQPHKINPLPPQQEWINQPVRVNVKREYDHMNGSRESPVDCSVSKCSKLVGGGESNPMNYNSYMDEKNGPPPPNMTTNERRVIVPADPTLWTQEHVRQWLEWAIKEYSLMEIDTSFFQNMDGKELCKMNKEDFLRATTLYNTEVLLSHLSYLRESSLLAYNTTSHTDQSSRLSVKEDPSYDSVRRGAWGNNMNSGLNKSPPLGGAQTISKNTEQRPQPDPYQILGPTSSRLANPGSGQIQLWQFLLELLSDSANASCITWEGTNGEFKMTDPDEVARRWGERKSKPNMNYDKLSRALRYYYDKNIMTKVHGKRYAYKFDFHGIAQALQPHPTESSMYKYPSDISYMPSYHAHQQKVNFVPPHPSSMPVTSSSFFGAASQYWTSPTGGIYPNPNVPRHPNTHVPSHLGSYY
# How it was run: (§1)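 GST fusions of human transcription factors were expressed in yeast and captured with glutathione beads. Once given DNA barcodes and pooled alongside a tag-only sample, they were incubated for 30 min at room temperature with 200 nmole of a random double-stranded 16-mer DNA library in Tris/NaCl/DTT/glycerol buffer, then washed, crosslinked (0.1% formaldehyde), proximity-ligated, PCR-amplified and sequenced on an Illumina NextSeq500. The binding signal of each hexamer is its read frequency for a factor divided by its frequency for the tag-only sample.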
# ELK1 = biological target: T2, ELK1 (Homo sapiens, UniProt P19419 1-428); details: protein: recombinant; tags: N-terminal GST; dsDNA, one strand shown
# T2 sequence: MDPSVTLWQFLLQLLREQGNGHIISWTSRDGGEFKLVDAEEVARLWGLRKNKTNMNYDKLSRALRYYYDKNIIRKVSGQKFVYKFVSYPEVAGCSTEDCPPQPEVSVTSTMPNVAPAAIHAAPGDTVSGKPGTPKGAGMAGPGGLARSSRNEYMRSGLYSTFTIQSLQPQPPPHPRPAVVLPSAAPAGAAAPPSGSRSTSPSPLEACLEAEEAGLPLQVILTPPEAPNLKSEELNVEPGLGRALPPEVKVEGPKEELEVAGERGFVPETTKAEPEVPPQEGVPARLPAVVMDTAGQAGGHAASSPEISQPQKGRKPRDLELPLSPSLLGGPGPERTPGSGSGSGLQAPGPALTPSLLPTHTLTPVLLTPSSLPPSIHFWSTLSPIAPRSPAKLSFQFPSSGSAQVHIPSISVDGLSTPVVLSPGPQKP
# How it was run: as §1
# GABPA = biological target: T3, GABPA (Homo sapiens, UniProt Q06546 1-454); details: protein: recombinant; tags: N-terminal GST; dsDNA, one strand shown
# T3 sequence: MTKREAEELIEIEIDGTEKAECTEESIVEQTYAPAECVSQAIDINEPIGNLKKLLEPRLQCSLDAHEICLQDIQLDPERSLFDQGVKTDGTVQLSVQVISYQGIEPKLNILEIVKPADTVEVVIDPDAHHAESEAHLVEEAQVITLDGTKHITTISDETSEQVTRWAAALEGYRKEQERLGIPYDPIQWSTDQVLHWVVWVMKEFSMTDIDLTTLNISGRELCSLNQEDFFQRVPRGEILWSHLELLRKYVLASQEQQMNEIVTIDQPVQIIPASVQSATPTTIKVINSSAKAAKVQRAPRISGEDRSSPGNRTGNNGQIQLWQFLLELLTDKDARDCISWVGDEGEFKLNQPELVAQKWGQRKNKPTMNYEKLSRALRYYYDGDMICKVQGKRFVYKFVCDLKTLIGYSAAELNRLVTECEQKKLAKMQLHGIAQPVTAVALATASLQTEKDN
# How it was run: as §1
# ERG = biological target: T4, ERG (Homo sapiens, UniProt P11308 1-479); details: protein: recombinant; tags: N-terminal GST; dsDNA, one strand shown
# T4 sequence: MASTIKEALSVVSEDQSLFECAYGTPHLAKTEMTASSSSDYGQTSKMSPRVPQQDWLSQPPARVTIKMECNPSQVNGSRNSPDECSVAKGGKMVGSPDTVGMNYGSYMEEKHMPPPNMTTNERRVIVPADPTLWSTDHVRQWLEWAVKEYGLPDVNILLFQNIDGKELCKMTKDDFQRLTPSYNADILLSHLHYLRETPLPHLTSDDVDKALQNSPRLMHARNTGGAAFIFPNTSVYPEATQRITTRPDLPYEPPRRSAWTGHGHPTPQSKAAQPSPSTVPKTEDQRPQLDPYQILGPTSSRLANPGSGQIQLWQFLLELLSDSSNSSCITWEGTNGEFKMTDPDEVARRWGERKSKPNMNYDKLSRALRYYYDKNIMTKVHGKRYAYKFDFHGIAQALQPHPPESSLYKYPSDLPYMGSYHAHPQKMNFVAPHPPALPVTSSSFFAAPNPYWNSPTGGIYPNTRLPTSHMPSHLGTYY
# How it was run: as §1
# ELF1 = ELF1 (Homo sapiens, UniProt P32519 1-619); details: protein: recombinant; tags: N-terminal GST; dsDNA, one strand shown
# How it was run: as §1
# EHF = biological target: T5, EHF (Homo sapiens, UniProt Q9NZC4 1-300); details: protein: recombinant; tags: N-terminal GST; dsDNA, one strand shown
# T5 sequence: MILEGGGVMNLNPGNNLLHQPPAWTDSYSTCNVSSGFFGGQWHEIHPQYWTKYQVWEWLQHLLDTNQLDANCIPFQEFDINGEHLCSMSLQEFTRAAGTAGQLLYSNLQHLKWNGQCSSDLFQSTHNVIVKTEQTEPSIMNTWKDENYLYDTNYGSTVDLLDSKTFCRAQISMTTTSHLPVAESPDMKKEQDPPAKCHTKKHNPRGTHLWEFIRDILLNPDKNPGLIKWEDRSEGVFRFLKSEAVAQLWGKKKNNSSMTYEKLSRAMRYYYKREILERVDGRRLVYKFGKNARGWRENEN
# How it was run: as §1
# SPI1 = SPI1 (Homo sapiens, UniProt P17947 1-270); details: protein: recombinant; tags: N-terminal GST; dsDNA, one strand shown
# How it was run: as §1
# SPIB = SPIB (Homo sapiens, UniProt Q01892 1-262); details: protein: recombinant; tags: N-terminal GST; dsDNA, one strand shown
# How it was run: as §1
# ELK3 = biological target: T6, ELK3 (Homo sapiens, UniProt P41970 1-407); details: protein: recombinant; tags: N-terminal GST; dsDNA, one strand shown
# T6 sequence: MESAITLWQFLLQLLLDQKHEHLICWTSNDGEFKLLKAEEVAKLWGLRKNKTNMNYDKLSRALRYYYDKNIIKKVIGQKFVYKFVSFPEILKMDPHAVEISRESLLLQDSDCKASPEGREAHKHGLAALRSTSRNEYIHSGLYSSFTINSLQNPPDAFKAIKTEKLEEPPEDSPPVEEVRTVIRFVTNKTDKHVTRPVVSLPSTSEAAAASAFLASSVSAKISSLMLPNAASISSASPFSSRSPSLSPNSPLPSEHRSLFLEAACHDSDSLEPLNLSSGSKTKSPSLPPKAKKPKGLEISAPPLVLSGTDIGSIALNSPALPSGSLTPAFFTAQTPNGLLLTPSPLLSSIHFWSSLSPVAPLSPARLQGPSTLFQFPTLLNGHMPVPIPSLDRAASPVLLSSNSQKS
# How it was run: as §1
# FEV = biological target: T7, FEV (Homo sapiens, UniProt Q99581 1-238); details: protein: recombinant; tags: N-terminal GST; dsDNA, one strand shown
# T7 sequence: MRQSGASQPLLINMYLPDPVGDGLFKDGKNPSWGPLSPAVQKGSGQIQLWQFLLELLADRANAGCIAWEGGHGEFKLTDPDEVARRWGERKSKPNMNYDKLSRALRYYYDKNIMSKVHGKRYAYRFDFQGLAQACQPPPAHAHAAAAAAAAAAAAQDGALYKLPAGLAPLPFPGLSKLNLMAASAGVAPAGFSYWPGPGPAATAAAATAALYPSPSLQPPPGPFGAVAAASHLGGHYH
# How it was run: as §1
# ETV5 = ETV5 (Homo sapiens, UniProt P41161 1-510); details: protein: recombinant; tags: N-terminal GST; dsDNA, one strand shown
# How it was run: as §1
# HSF1 = HSF1 (Homo sapiens, UniProt Q00613 1-529); details: protein: recombinant; tags: N-terminal GST; chain copies: 3; dsDNA, one strand shown
# How it was run: as §1
# SPIC = biological target: T8, SPIC (Homo sapiens, UniProt Q8N5J4 1-248); details: protein: recombinant; tags: N-terminal GST; dsDNA, one strand shown
# T8 sequence: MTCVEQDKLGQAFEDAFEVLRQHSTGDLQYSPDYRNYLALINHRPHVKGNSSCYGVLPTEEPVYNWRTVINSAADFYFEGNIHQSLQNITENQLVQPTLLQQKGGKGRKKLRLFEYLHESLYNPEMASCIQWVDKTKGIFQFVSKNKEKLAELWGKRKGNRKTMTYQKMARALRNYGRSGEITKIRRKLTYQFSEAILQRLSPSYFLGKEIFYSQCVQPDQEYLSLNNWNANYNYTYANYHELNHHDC
# How it was run: as §1
# ELF4 = ELF4 (Homo sapiens, UniProt Q99607 1-663); details: protein: recombinant; tags: N-terminal GST; dsDNA, one strand shown
# How it was run: as §1
# ELK4 = biological target: T9, ELK4 (Homo sapiens, UniProt P28324-2 1-405); details: protein: recombinant; tags: N-terminal GST; dsDNA, one strand shown
# T9 sequence: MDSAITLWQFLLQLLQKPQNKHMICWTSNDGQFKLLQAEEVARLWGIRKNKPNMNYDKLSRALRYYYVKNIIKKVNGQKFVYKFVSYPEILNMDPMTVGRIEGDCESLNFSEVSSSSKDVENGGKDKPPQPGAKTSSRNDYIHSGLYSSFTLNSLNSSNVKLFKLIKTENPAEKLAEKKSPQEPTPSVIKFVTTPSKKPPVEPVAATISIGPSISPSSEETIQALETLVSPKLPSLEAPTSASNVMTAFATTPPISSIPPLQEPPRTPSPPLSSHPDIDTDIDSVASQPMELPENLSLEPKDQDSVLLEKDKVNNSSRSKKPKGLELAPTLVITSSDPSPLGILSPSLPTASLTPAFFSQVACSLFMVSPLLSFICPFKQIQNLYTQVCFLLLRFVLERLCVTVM
# How it was run: as §1
# ETV2 = biological target: T10, ETV2 (Homo sapiens, UniProt O00321 1-342); details: protein: recombinant; tags: N-terminal GST; dsDNA, one strand shown
# T10 sequence: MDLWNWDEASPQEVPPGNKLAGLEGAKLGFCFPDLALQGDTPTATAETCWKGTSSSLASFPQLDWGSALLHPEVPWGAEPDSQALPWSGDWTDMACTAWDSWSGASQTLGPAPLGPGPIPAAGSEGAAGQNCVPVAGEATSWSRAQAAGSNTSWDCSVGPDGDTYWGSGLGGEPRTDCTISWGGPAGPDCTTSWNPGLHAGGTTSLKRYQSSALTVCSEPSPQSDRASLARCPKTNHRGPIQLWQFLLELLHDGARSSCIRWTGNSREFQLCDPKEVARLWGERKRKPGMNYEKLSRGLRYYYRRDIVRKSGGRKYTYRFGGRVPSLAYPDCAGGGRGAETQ
# How it was run: as §1
# ELF3 = biological target: T11, ELF3 (Homo sapiens, UniProt P78545 1-371); details: protein: recombinant; tags: N-terminal GST; dsDNA, one strand shown
# T11 sequence: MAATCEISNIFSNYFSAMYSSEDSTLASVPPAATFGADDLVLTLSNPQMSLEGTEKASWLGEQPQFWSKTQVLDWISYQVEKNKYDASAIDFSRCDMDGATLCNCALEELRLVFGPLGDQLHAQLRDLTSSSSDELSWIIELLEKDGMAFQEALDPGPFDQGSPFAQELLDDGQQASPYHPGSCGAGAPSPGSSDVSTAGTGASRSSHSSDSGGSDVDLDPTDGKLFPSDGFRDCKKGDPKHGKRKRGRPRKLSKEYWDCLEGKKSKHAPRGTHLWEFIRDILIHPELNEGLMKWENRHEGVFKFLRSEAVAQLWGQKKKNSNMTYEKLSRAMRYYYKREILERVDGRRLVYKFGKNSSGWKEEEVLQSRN
# How it was run: as §1
# CRX = CRX (Homo sapiens, UniProt O43186 1-299); details: protein: recombinant; tags: N-terminal GST; dsDNA, one strand shown
# How it was run: as §1
# ETV1 = ETV1 (Homo sapiens, UniProt P50549 1-477); details: protein: recombinant; tags: N-terminal GST; dsDNA, one strand shown
# How it was run: as §1
# Sequence of ELF4 (Q99607 whole entry): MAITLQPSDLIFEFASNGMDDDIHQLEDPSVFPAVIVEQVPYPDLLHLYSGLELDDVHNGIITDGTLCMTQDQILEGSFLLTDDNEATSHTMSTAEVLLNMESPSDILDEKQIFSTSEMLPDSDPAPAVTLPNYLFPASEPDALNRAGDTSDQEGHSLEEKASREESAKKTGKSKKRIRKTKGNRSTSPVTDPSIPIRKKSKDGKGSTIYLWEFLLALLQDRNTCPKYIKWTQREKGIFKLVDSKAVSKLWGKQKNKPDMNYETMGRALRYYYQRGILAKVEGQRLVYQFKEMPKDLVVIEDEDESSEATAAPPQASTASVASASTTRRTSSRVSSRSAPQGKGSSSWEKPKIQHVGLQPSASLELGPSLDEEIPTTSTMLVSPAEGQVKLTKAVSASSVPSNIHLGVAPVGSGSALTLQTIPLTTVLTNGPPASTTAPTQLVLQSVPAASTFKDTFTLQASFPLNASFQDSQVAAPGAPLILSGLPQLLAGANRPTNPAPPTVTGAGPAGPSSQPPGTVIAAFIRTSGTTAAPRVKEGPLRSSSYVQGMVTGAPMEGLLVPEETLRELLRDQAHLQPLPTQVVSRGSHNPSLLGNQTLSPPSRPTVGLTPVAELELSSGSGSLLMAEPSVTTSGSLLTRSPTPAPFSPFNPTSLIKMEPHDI
# Sequence of SPIB (Q01892 whole entry): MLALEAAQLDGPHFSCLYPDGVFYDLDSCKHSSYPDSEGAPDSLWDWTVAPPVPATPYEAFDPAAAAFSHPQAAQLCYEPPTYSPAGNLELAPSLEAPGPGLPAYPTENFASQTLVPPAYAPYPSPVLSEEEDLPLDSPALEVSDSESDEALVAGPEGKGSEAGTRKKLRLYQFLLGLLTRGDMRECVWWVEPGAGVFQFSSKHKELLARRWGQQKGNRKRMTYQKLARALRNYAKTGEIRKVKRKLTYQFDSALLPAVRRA
# Sequence of CRX (O43186 whole entry): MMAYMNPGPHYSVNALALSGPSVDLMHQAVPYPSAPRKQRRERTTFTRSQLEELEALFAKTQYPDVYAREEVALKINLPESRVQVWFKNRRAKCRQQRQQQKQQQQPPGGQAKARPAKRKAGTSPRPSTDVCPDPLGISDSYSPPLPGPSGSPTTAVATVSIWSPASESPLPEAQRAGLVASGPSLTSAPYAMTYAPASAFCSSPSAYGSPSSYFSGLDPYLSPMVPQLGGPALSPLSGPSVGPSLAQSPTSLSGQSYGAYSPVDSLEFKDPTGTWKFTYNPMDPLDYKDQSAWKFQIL
# Sequence of ETV1 (P50549 whole entry): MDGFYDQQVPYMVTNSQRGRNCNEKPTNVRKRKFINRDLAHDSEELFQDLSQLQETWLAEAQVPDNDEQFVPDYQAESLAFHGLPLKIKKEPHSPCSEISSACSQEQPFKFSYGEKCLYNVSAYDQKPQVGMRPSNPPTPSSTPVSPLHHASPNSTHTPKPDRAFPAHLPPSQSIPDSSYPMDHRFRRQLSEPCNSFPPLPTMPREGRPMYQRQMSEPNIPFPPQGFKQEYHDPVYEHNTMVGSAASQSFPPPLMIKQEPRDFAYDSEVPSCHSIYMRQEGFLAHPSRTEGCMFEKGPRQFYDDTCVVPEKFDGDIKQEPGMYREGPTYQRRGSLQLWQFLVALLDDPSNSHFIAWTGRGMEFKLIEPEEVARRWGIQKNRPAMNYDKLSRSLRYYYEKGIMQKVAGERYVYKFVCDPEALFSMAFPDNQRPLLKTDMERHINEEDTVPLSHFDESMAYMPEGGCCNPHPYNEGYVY
# Sequence of HSF1 (Q00613 whole entry): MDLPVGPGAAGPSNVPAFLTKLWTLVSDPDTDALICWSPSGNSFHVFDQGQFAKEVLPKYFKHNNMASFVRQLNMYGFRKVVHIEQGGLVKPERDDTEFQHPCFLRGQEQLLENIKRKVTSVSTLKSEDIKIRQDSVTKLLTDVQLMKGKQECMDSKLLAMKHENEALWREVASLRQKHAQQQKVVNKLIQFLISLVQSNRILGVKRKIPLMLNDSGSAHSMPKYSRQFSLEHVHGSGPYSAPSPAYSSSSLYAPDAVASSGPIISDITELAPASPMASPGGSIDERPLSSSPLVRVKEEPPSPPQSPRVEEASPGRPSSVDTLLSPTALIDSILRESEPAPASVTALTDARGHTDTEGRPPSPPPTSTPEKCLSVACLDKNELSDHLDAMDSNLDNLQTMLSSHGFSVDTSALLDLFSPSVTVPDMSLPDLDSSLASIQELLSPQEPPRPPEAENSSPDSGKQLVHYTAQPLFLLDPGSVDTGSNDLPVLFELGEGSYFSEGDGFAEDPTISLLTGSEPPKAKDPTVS
# Sequence of ELF1 (P32519 whole entry): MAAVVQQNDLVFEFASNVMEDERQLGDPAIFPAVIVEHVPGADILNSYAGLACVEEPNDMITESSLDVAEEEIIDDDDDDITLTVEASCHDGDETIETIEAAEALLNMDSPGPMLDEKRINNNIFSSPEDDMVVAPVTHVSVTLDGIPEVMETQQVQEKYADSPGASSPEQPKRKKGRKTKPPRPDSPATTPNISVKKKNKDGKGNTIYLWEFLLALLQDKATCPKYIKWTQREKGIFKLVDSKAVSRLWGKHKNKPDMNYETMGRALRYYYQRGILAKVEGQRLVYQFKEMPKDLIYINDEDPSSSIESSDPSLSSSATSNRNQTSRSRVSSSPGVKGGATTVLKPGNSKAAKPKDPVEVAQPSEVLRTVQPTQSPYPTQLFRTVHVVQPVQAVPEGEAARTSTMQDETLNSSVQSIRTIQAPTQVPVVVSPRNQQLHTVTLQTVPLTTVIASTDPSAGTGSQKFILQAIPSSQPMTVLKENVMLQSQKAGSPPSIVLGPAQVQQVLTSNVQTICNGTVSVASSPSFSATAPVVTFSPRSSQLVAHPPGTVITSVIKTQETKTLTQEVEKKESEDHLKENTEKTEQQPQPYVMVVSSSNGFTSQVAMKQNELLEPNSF
# Sequence of ETV5 (P41161 whole entry): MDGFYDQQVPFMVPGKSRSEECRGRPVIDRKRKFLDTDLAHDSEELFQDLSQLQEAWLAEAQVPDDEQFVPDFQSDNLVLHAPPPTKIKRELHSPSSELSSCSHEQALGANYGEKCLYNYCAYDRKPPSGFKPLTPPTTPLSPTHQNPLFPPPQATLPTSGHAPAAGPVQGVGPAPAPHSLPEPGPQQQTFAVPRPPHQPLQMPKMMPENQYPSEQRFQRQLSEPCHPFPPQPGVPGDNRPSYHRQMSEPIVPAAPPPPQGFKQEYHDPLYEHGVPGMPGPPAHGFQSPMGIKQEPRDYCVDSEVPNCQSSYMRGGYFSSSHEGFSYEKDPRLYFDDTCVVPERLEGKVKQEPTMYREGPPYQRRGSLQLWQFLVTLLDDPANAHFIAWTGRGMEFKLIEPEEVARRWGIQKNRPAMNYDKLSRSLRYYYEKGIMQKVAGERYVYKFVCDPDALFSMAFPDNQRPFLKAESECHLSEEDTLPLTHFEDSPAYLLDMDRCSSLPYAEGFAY
sequence,measurement,setting,value
ATGCAT,binding signal,FLI1,"1.21 fold enrichment (6-mer frequency, TF over GST control)"
same,binding signal,ELK1,"1.21 fold enrichment (6-mer frequency, TF over GST control)"
same,binding signal,GABPA,"1.22 fold enrichment (6-mer frequency, TF over GST control)"
same,binding signal,ERG,"1.16 fold enrichment (6-mer frequency, TF over GST control)"
same,binding signal,ELF1,"1.16 fold enrichment (6-mer frequency, TF over GST control)"
same,binding signal,EHF,"1.22 fold enrichment (6-mer frequency, TF over GST control)"
same,binding signal,SPI1,"1.18 fold enrichment (6-mer frequency, TF over GST control)"
same,binding signal,SPIB,"1.19 fold enrichment (6-mer frequency, TF over GST control)"
same,binding signal,ELK3,"1.29 fold enrichment (6-mer frequency, TF over GST control)"
same,binding signal,FEV,"1.18 fold enrichment (6-mer frequency, TF over GST control)"
same,binding signal,ETV5,"1.19 fold enrichment (6-mer frequency, TF over GST control)"
same,binding signal,HSF1,"1 fold enrichment (6-mer frequency, TF over GST control)"
same,binding signal,SPIC,"1.31 fold enrichment (6-mer frequency, TF over GST control)"
same,binding signal,ELF4,"1.28 fold enrichment (6-mer frequency, TF over GST control)"
same,binding signal,ELK4,"1.11 fold enrichment (6-mer frequency, TF over GST control)"
same,binding signal,ETV2,"1.27 fold enrichment (6-mer frequency, TF over GST control)"
same,binding signal,ELF3,"1.07 fold enrichment (6-mer frequency, TF over GST control)"
same,binding signal,CRX,"1.05 fold enrichment (6-mer frequency, TF over GST control)"
same,binding signal,ETV1,"1.15 fold enrichment (6-mer frequency, TF over GST control)"

# — paper PMC7862700, “An all-to-all approach to the identification of sequence-specific readers for epigenetic DNA modifications on cytosine”
